Source: PubChem (several laboratories)
HIF-2a block: HIF-2a reporter inhibitors, primary screen, luminescence, 786-0 RCC cells; inhibition, % at 18.8 µM; 360,000 tested, 0.72% active; 786-0 RCC cells HIF-2a reporter, luciferase luminescence, overnight;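 active means inhibition of the luminescence signal of 40% or more relative to plate controls, in a single-dose primary screen at 18.75 µM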
Peg3 promoter: Peg3 promoter-driven luciferase inhibitors, primary screen, cell-based, HeLa, luciferase luminescence; HeLa PEG-Prom luciferase reporter, overnight; inhibition, % at 20 µM; 360,000 tested, 1.7% active; AID 588405, 2011;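 active means inhibition of at least 50% at 20 µM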
Shn3 3UTR inh: reduction of Shn3 3'UTR firefly luciferase signal, primary screen, Schnurri-3 inhibitor project, cell-based, Clone20 osteoblasts, set 2 | AID 588674, 2011 | inhibition, % at 12.5 µM | 360,000 tested, 0.52% active | Clone20 osteoblast Shn3 3'UTR firefly luciferase, 24 h;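 active means mean inhibition of at least 75% with every replicate also reaching 75%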;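 further: 0% = median of neutral control wells and 100% = pilot-screen positive control compound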
PAX8 reporter: inhibitors of PAX8-driven TPO luciferase reporter, primary screen, RMG-I cells, single concentration. SteadyGlo, 24 h. inhibition, % at 12.6 µM. 360,000 tested, 1.2% active;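 active means mean replicate inhibition at least 60% with every replicate also reaching 60%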;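 further: luciferase light reporting Pax8 driven TPO promoter activity; plate controls were median of neutral control wells for no effect and mitoxantrone controls for full effect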
MITF TRPM1 inh: inhibitors of MITF-dependent TRPM1 promoter reporter, primary screen, cell-based, SK-MEL-5, single point, luciferase; SK-MEL-5 TRPM1 promoter luciferase, 24 h; inhibition, % at 12.5 µM; 330,000 tested, 0.83% active; AID 488899, 2010;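 active means mean inhibition across replicates of 60% or more, whatever share of single replicates reaches that level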
LMP1 NFkB inh: EBV LMP1-driven NF-kappaB luciferase reporter inhibitors, primary screen, cell-based, luminescence, single point; LMP1-induced NF-kappaB luciferase reporter cells; inhibition, % at 12.5 µM; 350,000 tested, 0.69% active; AID 504558, 2011; in the data active means inhibition above about 41%;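 further: 0% = neutral control wells and 100% = reference inhibitor control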
* = called active by the depositor; ? = inconclusive; nt = no result given. Rows were chosen to be rich in hits. Some 2.8% of all compounds tested hit in one or more screens of this group.

SMILES	HIF-2a block	Peg3 promoter	Shn3 3UTR inh	PAX8 reporter	MITF TRPM1 inh	LMP1 NFkB inh
C[C@@H]1CCCCO[C@H](CN(C)Cc2ccc(C(F)(F)F)cc2)[C@@H](C)CN([C@@H](C)CO)C(=O)c2cc(NC(=O)c3ccccc3)ccc2O1	nt	nt	nt	90.8*	nt	nt
CC(=O)N1[C@H](CN(C(=O)c2ccc(F)cc2)C(C)C)[C@@H](c2ccccc2)[C@@H]1CO	nt	nt	nt	3.0	nt	nt
C[C@H](CO)N1C[C@H](C)[C@H](CN(C)S(=O)(=O)c2ccc(Cl)cc2)Oc2ccc(NC(=O)Nc3ccc(F)cc3)cc2CC1=O	nt	nt	nt	73.9*	nt	nt
CC1=CN2C(=N)/C(=C/c3ccc([N+](=O)[O-])o3)C(=O)N=C2S1	66.7*	107.2*	93.6*	14.3	88.6*	-24.0
CCN(CC)c1ccc(C2NC(=O)c3ccccc3N2)cc1 (stereo not given)	4.2	35.9	22.1	?	58.0	43.1*
CC(=O)c1ccc(NC(=O)CSc2nc(N3CCOCC3)nc(N3CCOCC3)n2)cc1	-129.0	-121.3	-63.2	-90.4	-12.4	-10.4
C[C@@H]1CN([C@H](C)CO)C(=O)c2cc(NC(=O)CCC(F)(F)F)ccc2O[C@@H](C)CCCCO[C@@H]1CN(C)Cc1ccc(Cl)c(Cl)c1	nt	nt	nt	81.4*	nt	nt
C[C@@H]1CN([C@H](C)CO)C(=O)c2cc(C#CC3(O)CCCC3)cnc2O[C@@H]1CN(C)S(=O)(=O)c1ccccc1	nt	nt	nt	-27.8	nt	nt
COc1cc(C)ccc1N(CCCN1C(=O)c2cccc3cccc(c23)C1=O)C(=O)c1cccs1	12.2	12.0	25.6	26.1	2.1	10.3
O=C(/C=C/c1ccccc1Cl)c1ccccc(=O)c1O	9.5	71.0*	15.5	nt	6.4	-34.7
COc1cccc(S(=O)(=O)N[C@H]2CC[C@H](CCn3cc(-c4ccccc4OC)nn3)O[C@@H]2CO)c1	nt	nt	nt	9.6	nt	nt
CN(C)CCCNC(=S)NCC(c1ccc(Cl)cc1Cl)c1c[nH]c2ccccc12 (stereo not given)	11.8	103.3*	4.5	29.0	46.4	-41.0
COC(=O)[C@]1(CCS(=O)(=O)c2ccccc2)N=C(c2ccc(OCCCO)cc2)O[C@@H]1c1ccccc1CN=[N+]=[N-]	nt	nt	nt	95.0*	nt	nt
Cc1ccc(S(=O)(=O)N2CCN(CCc3ccccc3)CC2)c(C)c1	-10.8	-5.1	5.2	2.8	9.3	11.6
C[C@@H]1CN([C@@H](C)CO)C(=O)c2cc(NC(=O)Cc3cn(C)c4ccccc34)ccc2O[C@@H]1CN(C)C(=O)NC1CCCCC1	nt	nt	nt	37.5	nt	nt
O=C(c1c[nH]c(C(=O)C(Cl)(Cl)Cl)c1)c1ccc(F)cc1Cl	-1.9	53.6*	22.6	21.9	5.3	2.8
CCOC(=O)Cn1c(S(=O)(=O)Cc2ccc(F)cc2)nc(-c2ccccc2)c1-c1ccccc1	5.7	23.4	54.8	nt	-0.1	-5.0
COC(=O)[C@]12CCCCC=C1N(Cc1ccccc1)C(=O)[C@H](CC(=O)N1CCN(C(=O)c3ccco3)CC1)C2	16.3	nt	nt	81.4*	nt	nt
C[C@@H]1CCCCO[C@H](CN(C)Cc2ccc3c(c2)OCO3)[C@H](C)CN([C@H](C)CO)C(=O)c2cc(NC(=O)Nc3ccc(F)cc3)ccc2O1	nt	nt	nt	66.3*	nt	nt
C[C@]12c3[nH]c4cc(-c5ccco5)ccc4c3CCN1C(=O)[C@@H](CC(=O)NCCCn1ccnc1)C[C@@H]2C(=O)N1CCCCC1	-12.1	-2.4	-17.0	-16.4	-6.9	-3.7
C[C@H](CO)N1C[C@H](C)[C@H](CN(C)C(=O)CCC(F)(F)F)OCCCC[C@H](C)Oc2ccc(NS(=O)(=O)c3ccccc3)cc2C1=O	nt	nt	nt	2.8	nt	nt
CC=Cc1ccc2n(c1=O)C[C@@H]1[C@@H](CO)[C@H](C(=O)NCc3ccccc3)N(CCC(F)(F)F)[C@H]21 (mixture of isomers)	nt	nt	nt	12.1	nt	nt
O=C(N/N=C/c1c(O)ccc2ccccc12)c1cccc(C(F)(F)F)c1	-21.0	68.1*	69.4	69.8*	70.7*	25.6
O=C(C[C@H]1C[C@@H]2c3cc(NC(=O)c4ccc5c(c4)OCO5)ccc3O[C@@H]2[C@H](CO)O1)NC1CCCCC1	nt	nt	nt	-8.4	nt	nt
C[C@@H]1CCCCO[C@@H](CN(C)C(=O)Nc2ccc(C(F)(F)F)cc2)[C@H](C)CN([C@H](C)CO)C(=O)c2cc(NS(=O)(=O)c3ccc(Cl)cc3)ccc2O1	nt	nt	nt	88.5*	nt	nt
SMILES	HIF-2a block	Peg3 promoter	Shn3 3UTR inh	PAX8 reporter	MITF TRPM1 inh	LMP1 NFkB inh
C[C@H](CO)N1C[C@H](C)[C@@H](CN(C)C(=O)Nc2ccc(C(F)(F)F)cc2)OCCCC[C@H](C)Oc2ccc(NC(=O)Nc3ccc4c(c3)OCO4)cc2C1=O	nt	nt	nt	6.3	nt	nt
Cc1ccc(S(=O)(=O)N[C@@H]2C=C[C@@H](CC(=O)N3CCC(Cc4ccccc4)CC3)O[C@@H]2CO)cc1	nt	nt	nt	89.6*	nt	nt
O=C(C[C@@H]1CC[C@H](NC(=O)Nc2ccccc2F)[C@H](CO)O1)NCc1ccccc1	nt	nt	nt	1.4	nt	nt
O=[N+]([O-])c1ccc(C=Nc2ccc(Cl)c([N+](=O)[O-])c2)s1	-3.2	80.6*	80.1	-3.8	71.4*	-48.8
Cc1ccccc1-c1cc(C(=O)Nc2sc(C(=O)OC(C)C)c(C)c2C#N)c2ccccc2n1	2.6	31.1	70.7	80.6*	43.0	32.1
CC=Cc1ccc2n(c1=O)C[C@H]1[C@H](CO)[C@@H](C(=O)NCCC)N(C(=O)CC)[C@@H]21 (mixture of isomers)	nt	nt	nt	-9.1	nt	nt
CN(Cc1cccc(C(F)(F)F)c1)C(=O)C1CCC(=O)N(CC2CCCCC2)C1 (stereo not given)	-22.8	-2.3	-21.2	-6.4	-0.6	-2.1
Cc1ccccc1N1C(N)=NC(N)=NC1(C)C	nt	nt	-5.5	nt	0.2	-5.4
N#C/C(=C\c1ccc(Sc2ccccc2)o1)c1nc2ccccc2[nH]1	-217.9	-269.0	-59.5	-141.0	-115.5	-11.7
CC[n+]1ccc(/C=C/c2ccc(N(C)C)cc2)c2ccccc21	26.6	50.0	88.0*	94.6*	88.3*	?
C[C@H](CO)N1C[C@H](C)[C@@H](CN(C)C(=O)Cc2ccccc2)OCCCC[C@H](C)Oc2ccc(NC(=O)c3ccncc3)cc2C1=O	nt	nt	nt	7.6	nt	nt
CC1(C)N=C(N)N=C(N)N1CCCCc1ccccc1	18.7	23.6	57.9	72.6*	41.2	22.3
Fc1ccc(C2=NN(c3ccccc3)C(c3ccco3)C2)cc1 (stereo not given)	-80.1	-11.2	-12.6	-13.0	-13.4	-8.0
COc1cc(C=C2CCCC(=Cc3ccc(OCC4CO4)c(OC)c3)C2=O)ccc1OCC1CO1 (stereo not given)	13.4	92.7*	54.4	29.7	nt	48.9*
CCOC(=O)c1ccc(N2C(=O)c3n[nH]c(-c4ccco4)c3C2c2ccc([N+](=O)[O-])cc2)cc1 (stereo not given)	20.1	60.0*	22.6	37.9	20.2	3.6
